# Screens from PubChem BioAssay.
# PNC inhibitor: blocks assembly of the perinucleolar compartment. PC3M PTB-GFP, PNC prevalence imaging, 16 h; active compounds read low. activity change (PNC), negative = inhibition, % at 10 µM. 140,000 tested, 3.1% active;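 active = readout at or below -70, meaning at least 70% loss of cells showing the perinucleolar compartment, a nuclear body marking cancer cells; inconclusive = readout between -30 and a set limit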
#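 Read-out is percentage of cells bearing a perinucleolar compartment, from automated 20x imaging of fixed, Hoechst-stained PC3M PTB-GFP cells. Cells were seeded 4 h, then exposed 16 h to compound (23 nl of library stock) in duplicate plates.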
# HPGD inh: blocks human HPGD enzyme activity; 150,000 tested, 4.3% active; purified HPGD, NADH fluorescence kinetic, PGE2 substrate; Potency, µM, hits mostly inhibitors; AID 894
#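 20 nM HPGD preincubated 15 min at room temperature with compound in 50 mM Tris-HCl pH 8, 0.01% Tween 20. Started with 1 mM NAD+ and 30 uM prostaglandin E2; NADH fluorescence (360/450 nm) read 5 times over 30-s intervals, last minus first.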
# ALDH1A1 block: ALDH1A1 (human) enzyme inhibition. Purified ALDH1A1, NADH fluorescence, propionaldehyde substrate. Potency, µM (series often up to 75.3 µM), hits mostly inhibitors. 220,000 tested, 7.3% active
# Target sequence (P00352 whole entry, looked up): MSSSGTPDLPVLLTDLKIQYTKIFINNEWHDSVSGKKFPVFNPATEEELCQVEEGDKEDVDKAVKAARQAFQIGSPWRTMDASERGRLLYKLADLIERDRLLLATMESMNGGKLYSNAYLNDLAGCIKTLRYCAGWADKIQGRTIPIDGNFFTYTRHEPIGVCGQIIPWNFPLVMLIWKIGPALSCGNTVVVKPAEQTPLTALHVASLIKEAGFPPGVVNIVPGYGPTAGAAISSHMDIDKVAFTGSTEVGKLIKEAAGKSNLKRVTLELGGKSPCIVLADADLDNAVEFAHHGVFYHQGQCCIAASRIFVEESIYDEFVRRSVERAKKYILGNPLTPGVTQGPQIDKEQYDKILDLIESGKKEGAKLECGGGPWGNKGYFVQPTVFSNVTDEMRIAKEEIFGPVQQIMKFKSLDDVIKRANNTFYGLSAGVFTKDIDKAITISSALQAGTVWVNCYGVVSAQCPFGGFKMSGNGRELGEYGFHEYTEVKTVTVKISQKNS
# Hits are given with their value; i = inactive; ? = inconclusive; nt = no result shown; ! = not active in a repeat; [ ] = dose if it differs, or a comment. Rows were chosen to be rich in hits. Some 11% of all compounds tested hit in one or more screens of this group. Unless noted, calls follow the shape of the dose curve; as a rule, active = well fitted inhibition curve with a large enough effect (not every such curve was filed as active); inconclusive = small, poorly fitted or top-dose-only effect, or another doubt; inactive = no such curve, though single readings can be large or run the other way.
SMILES,PNC inhibitor,HPGD inh,ALDH1A1 block
CN(Cc1nc(-c2cccnc2)no1)S(=O)(=O)c1ccccc1,?,i,?
COc1ccc(CCNCc2ccc(OCc3ccc(Cl)nc3)c(OC)c2)cc1OC,i,i,i
Cc1nc2ccccc2n1CC(O)COC1CCCCC1 (centres undefined),?,i,?
Cn1cccc1Cc1nnc(SCC(=O)Nc2ccc3c(c2)OCCO3)n1-c1ccc(F)cc1,i,i,20µM
O=C(CCc1ccccc1)NCCC1=CCCCC1,?,25µM,i
Cc1nnsc1-c1onc(C)c1C(=O)O/N=C/c1ccc(Cl)cc1,nt,nt,i
Cc1cccc(OCC(=O)Nc2cccc(C(=O)Nc3ccccc3C(=O)O)c2)c1,i,?,5.62µM
CCOc1ccc(/C(C)=N/N2C(=O)C(CC(=O)Nc3ccc(OC)cc3[N+](=O)[O-])SC2=Nc2cccc(C)c2C)cc1 (centres undefined),i,?,14µM
CC1=C(C(=O)OCC2CCCO2)C(c2ccc(C)o2)C2=C(CC(c3ccc(F)cc3)CC2=O)N1 (centres undefined),i,i,?
COc1ccc(C2/C(=C(/O)c3ccccc3)C(=O)C(=O)N2C)cc1 (centres undefined),i,i,i
Cn1c(N)c(C(=O)COC(=O)C2CC(=O)N(Cc3ccccc3)C2)c(=O)n(C)c1=O (centres undefined),nt,nt,i
COC(=O)c1ccc(NC(=O)C(=O)NCC2CCCO2)cc1 (centres undefined),i,i,i
C=CCOc1c(Br)cc(CNc2ccc(NC(=O)C(C)C)c(OC)c2)cc1OCC,i,i,?
C#CC(C)(CC)NC(=O)c1cc2nc(C3CC3)cc(C(F)(F)F)n2n1 (centres undefined),nt,nt,i
O=C(/C=C/Nc1ccc(F)c(Cl)c1)c1ccco1,?,i,28.2µM
Cc1ccccc1OCCN1C(=O)c2ccccc2C1=O,i,28µM,i
O=C(Oc1ccccc1)c1ccc(NC(=O)c2ccco2)cc1,i,13µM,18µM
Cc1ccc(NC(=O)CN(C)C(=O)Cn2ncc(Cl)c(Cl)c2=O)cc1,i,i,28.2µM
Cc1ccc(S(=O)(=O)N2CCN(C(=O)CN3CCc4ccccc4C3)CC2)cc1,i,i,14µM
Cc1cccc(Nc2cc(Cl)nc(SCC(=O)O)n2)c1C,nt,25.1µM!,10µM!
Oc1ccccc1/C=N/NC(=S)NC1CC2CC1C1C=CCC21 (centres undefined),nt,nt,i
Cc1ccc(-c2nc(N)sc2CC(=O)OCC(=O)NCCC(C)C)cc1,i,i,i
O=C(O/N=C(\c1ccccc1)c1ccncc1)c1ccccc1F,nt,nt,i
COc1ccc(CNC(=O)/C(C#N)=C2\N=C(NC(=O)c3cccs3)c3ccccc32)cc1,i,i,?
CC(=O)Nc1cn(-c2ccccc2)nc1-c1ccccc1,nt,nt,i
SMILES,PNC inhibitor,HPGD inh,ALDH1A1 block
Cc1cccc(-c2nc(=S)c3c(n2Cc2ccco2)CCCC3)c1,?,i,?
COc1ccc(OC)c(/C=C2\S/C(=N/NC(=O)c3ccc4ccccc4c3)NC2=O)c1,i,4µM,?
CC12CCC(c3c(CO)nn(-c4ccccc4)c31)C2(C)C (centres undefined),?,i,?
CC(=O)NC(=S)Nc1cccc(S(=O)(=O)NC2=NCCC2)c1,i,i,i
CCN=C(N)CSS(=O)(=O)O,nt,i,i[13.5 µM]
CC(C)(C)C(=O)NCC12C=CC(O1)C1C(=O)N(c3ccccc3)C(=O)C12 (centres undefined),i,20µM,1.4µM
O=C1COc2ccc(C(=O)CSc3nnc(-c4cccs4)n3Cc3ccccc3)cc2N1,i,i,?
CCO[C@H]1OC(C(=O)Nc2ccccc2)=C[C@@H](c2cn(C(C)=O)c3ccccc23)[C@@H]1CCCO,nt,nt,i
CCCCSc1nc(C)cc(SCC(=O)N/N=C/c2cccc(OC)c2O)n1,i,i,i
Cc1ccc(S(=O)(=O)Nc2ccc(NC(=O)c3c(F)c(F)c(F)c(F)c3F)cc2)cc1,nt,nt,i
Cc1cnc(C(=O)OCC(=O)c2csc(N3CCCCC3)n2)cn1,i,?,18µM
C/C(=N\NC(=O)c1c(Br)cnn1C)c1ccc(NC(=O)c2ccc(F)cc2)cc1,nt,nt,i
CNC(=S)N(Cc1ccc(OC)cc1)C1CC(=O)N(c2ccc(Cl)cc2)C1=O (centres undefined),i,i,?
COC(=O)CC1c2ccccc2C(Cc2ccc3c(c2)OCO3)=C(C)N1C(=O)OC (centres undefined),nt,i,i
CN(Cc1ccccc1)C(=O)CCC(=O)N(C)Cc1ccccc1,i,i,i
N#CC(C#N)=CNc1cccnc1,nt,nt,i
O=S1(=O)CCC(NC(=S)N2CCCCC2)C1 (centres undefined),i,i,i
N=C1C(c2nc3ccccc3s2)=C(O)CN1Cc1ccco1,i,?,22µM
Cc1ccc(C)c(NC(=O)c2sc(Cl)nc2C)c1,i,i,i
CC(NC(=O)CNC(=S)N(Cc1cccs1)C1CCCC1)c1ccccc1 (centres undefined),nt,nt,16µM
O=C(NCc1ccco1)c1ccccc1-c1nc(-c2ccccc2)no1,i,i,?
O=C1CC(Sc2cccs2)C(=O)N1c1ccccc1 (centres undefined),nt,nt,13µM
CCCCOc1ccc(/C=C/C(=O)OCC(=O)N2CC(=O)Nc3ccccc32)cc1OCC,i,?,i
COc1ccc(C(=O)CSc2nnc(-c3ccccn3)n2Cc2ccco2)cc1,i,nt,22.4µM
Cc1[nH]c(=O)[nH]c(=O)c1NS(=O)(=O)c1ccccc1,i,i,i
SMILES,PNC inhibitor,HPGD inh,ALDH1A1 block
CNC(=O)c1[nH]cnc1C(=O)Nc1ccc(Cl)cc1,nt,nt,i
c1ccc(N2CCN(C3CCSC3)CC2)cc1 (centres undefined),i,i,18µM
COc1cc(C(Nc2ccccn2)c2ccc3ccc(C)nc3c2O)cc(OC)c1O (centres undefined),i,?,i
Cc1ccc(C(NC(=O)N2CC(C)OC(C)C2)C(Cl)Cl)cc1F (centres undefined),?,i,10µM
O=C(COCC(=O)N1CCOCC1)N1CCOCC1,nt,nt,i
Cn1c(C(=O)N2CCN(C(=O)c3ccco3)CC2)cc2c(=O)n(C)c3ccccc3c21,i,i,20µM
Cc1cc(/C=N/n2cnnc2)c(C)n1-c1cc(Cl)ccc1Cl,i,i,22µM
COCCn1c(SCCCc2ccccc2)nc2c1c(=O)[nH]c(=O)n2C,i,nt,20µM
CC(=O)OC[C@@H]1O[C@@H](O/N=C2/C[C@@H](O)[C@@H](O)[C@@H]3[C@@H]4C(=O)N(C5CCCCC5)C(=O)[C@H]4CC[C@@H]23)[C@H](OC(C)=O)[C@H](OC(C)=O)[C@@H]1OC(C)=O,nt,nt,i[13.5 µM]
COc1ccc(S(=O)(=O)Nc2cc(C(=O)NCCC(C)C)ccc2N2CCOCC2)cc1,i,i,14µM
CC(C)(C)C(=O)NC(=S)NNC(=O)c1ccc(Cl)cc1Cl,nt,nt,i
COc1cccc(/C=N/NC(=O)CN2CC(c3ccccc3)CC2=O)c1O (centres undefined),i,i,i
CC1(C)[C@@H]2CC[C@@]1(CS(=O)(=O)Nc1ccccc1)C(=O)C2,nt,i,i[13.5 µM]
NC(=O)N/N=C/c1coc2ccc(O)cc2c1=O,nt,nt,18µM
O=C(c1cc2ccccc2oc1=O)N1CCN(c2ncccn2)CC1,i,i,i
COc1ccc(-c2[nH]ncc2CNCC(C)(C)N2CCOCC2)cc1F,nt,nt,i
O=C(COC(=O)c1ccc(F)cc1)Nc1ccc(Cl)cn1,nt,nt,i
COc1cccc(OC)c1C(=O)Nc1nnc(-c2cccs2)s1,nt,nt,7.94µM
Cc1ccc2[nH]c3c(c2c1)CCC3=O,i,?,?
COCCNC(=O)c1ccc2c(c1)NC(=O)CS2,i,35µM,i
